# Assay results taken from PubChem BioAssay.
# “And” between values parts separate entries of the source, which are not always exact repeats. Equal entries are not always repeated. Inconclusive results are not listed. The source made the active and inactive calls. Unless noted, no stated cut-off is given here; in the data, active means inhibition above about 80%; inactive means the rest.
# Tests used:
# [1] = viability loss in pontine glioma line – cell-based, SU-DIPG-XXV, MIPE5.0, CellTiter-Glo, qHTS, dose response (AID 1347065; cut-off not given, nearly all actives have AC50 up to about 26 µM;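 further: cells exposed to compound for 48 hours before ATP readout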); conditions: CellTiter-Glo ATP luminescence
# [2] = JHH-DIPG-1 glioma cell viability, MIPE5.0 library, CellTiter-Glo luminescence, qHTS (AID 1347067; cut-off not given, nearly all actives have AC50 up to about 26 µM;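 further: cells exposed to compound for 48 hours before readout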); conditions: JHH-DIPG-1 glioma viability, CellTiter-Glo ATP luminescence
# [3] = growth inhibition of DIPG cells – cell-based, MIPE5.0 library, qHTS (AID 1347068; cut-off not given, nearly all actives have IC50 up to about 30 µM;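 further: cells exposed to compound for 48 hours before viability readout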); conditions: SU-DIPG-XXV viability
# [4] = growth inhibition, single agent or in combination, cell-based, chromothripsis tumors, cisplatin or BGB combos (AID 1671449); conditions: LFS_MB_P medulloblastoma cells;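 further: cells exposed for 96 hours; 0% = vehicle DMSO and 100% = killing by high DMSO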
# [5] = growth inhibition, single agent and combos, cell-based, chromothripsis tumors, cisplatin or BGB combos (AID 1671450); conditions: HDN33 neuroblastoma cells, stronger effect = higher value;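 further: cells exposed to compound for four days; 0% = vehicle DMSO and 100% = cell killing by high DMSO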
# [6] = growth inhibition, single agents and combos, ICB984, cell-based, cisplatin or BGB combos, synergistic combos for chromothripsis tumors (AID 1671451; call rule not given here;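 further: cells exposed for 96 hours before readout; 0% = vehicle DMSO and 100% = killing by high DMSO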); conditions: ICB984 medulloblastoma cells, drug combinations, stronger effect = higher value
# [7] = growth inhibition, single agents and combos, LFS_MB_1R, cell-based, cisplatin or BGB combos, synergistic combos for chromothripsis tumors (AID 1671452); conditions: LFS_MB_1R medulloblastoma cells, stronger effect = higher value;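 further: cells exposed for 96 hours before readout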
# [8] = growth inhibition, single agents and combos, HTB85, cell-based, BGB or cisplatin IC20 combos, synergistic combos for chromothripsis tumors (AID 1671453); conditions: HTB85 osteosarcoma cells, drug combinations, stronger effect = higher value;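 further: cells exposed for 96 hours before readout; 0% = vehicle DMSO and 100% = high DMSO killing control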
# [9] = growth inhibition, single agents and combos, CRL2098, cell-based, BGB or cisplatin IC20 combos, synergistic combos for chromothripsis tumors (AID 1671454); conditions: CRL2098 osteosarcoma cells, drug combinations, stronger effect = higher value;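 further: cells exposed for 96 h before readout; 0% = vehicle DMSO and 100% = killing by high DMSO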
# [10] = growth inhibition, single agents and combos, HD-MB03, cell-based, BGB or cisplatin IC20 combos, synergistic combos for chromothripsis tumors (AID 1671455; in the data active means inhibition above about 83%;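 further: 0% = vehicle DMSO and 100% = high DMSO as cytotoxic control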); conditions: HD-MB03 medulloblastoma cells, stronger effect = higher value
# [11] = growth inhibition, single agents and combos, UWB1.289, cell-based, BGB or cisplatin combos, synergistic combos for chromothripsis tumors (AID 1671456); conditions: UWB1.289 ovarian carcinoma cells, stronger effect = higher value;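 further: cells exposed to compound for four days; 0% = vehicle DMSO and 100% = killing by high DMSO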
# [12] = growth inhibition, single agents and combos, LFS_MB_2R, cell-based, cisplatin combos, synergistic combos for chromothripsis tumors (AID 1671457); conditions: LFS_MB_2R medulloblastoma cells, stronger effect = higher value;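 further: cells exposed to compound for four days before readout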
# [13] = growth inhibition, MDA-MB-436, cell-based, BGB or cisplatin combos, synergistic combos for chromothripsis tumors (AID 1671458; call rule not given here;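 further: cells exposed for 96 hours; 0% = vehicle DMSO and 100% = killing by high DMSO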); conditions: MDA-MB-436 breast carcinoma growth inhibition, drug combinations, stronger effect = higher value
# [14] = UWB1.289_BRCA1 ovarian cancer growth, cell-based, BGB or cisplatin combinations (AID 1671459); conditions: UWB1.289 BRCA1 ovarian carcinoma, drug combinations, stronger effect = higher value
# [15] = drug combination toxicity in non-malignant astrocytes – cell-based, BGB or cisplatin IC20 combos, cytotoxicity control for chromothriptic childhood tumor combination screen (AID 1671460); conditions: Human astrocytes, viability inhibition, drug combinations, at 0.5 µM, stronger effect = higher value;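 further: cells exposed to compounds for 96 hours before viability readout; 0% = vehicle and 100% = killing control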
# [16] = BT084 cell growth, single and combined drugs, ICGC_MB145, cisplatin and BGB IC40 combos (AID 1671461); conditions: BT084 medulloblastoma cells, drug combinations, stronger effect = higher value;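 further: cells exposed to drugs for 96 hours; 0% = vehicle DMSO and 100% = high DMSO full killing control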
# [17] = RCMB18 cell growth, single agent and combined, cisplatin and BGB IC40 combos (AID 1671462); conditions: RCMB18 medulloblastoma cells, stronger effect = higher value;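 further: cells exposed to compound for four days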
# [18] = CRL1545 cell growth, single agent and combined, cisplatin and BGB IC20 combos (AID 1671464); conditions: CRL1545 osteosarcoma cells, stronger effect = higher value;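 further: cells exposed to compound for 96 hours before readout; 0% = vehicle DMSO and 100% = high DMSO killing control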
# [19] = measured here: combination with BGB IC40, at 0.05 µM
# [20] = measured here: with BGB IC20 combination, at 0.5 µM
# [21] = measured here: with cisplatin IC20 combination, at 0.5 µM
# [22] = measured here: combination with cisplatin, at 0.5 µM
# [23] = measured here: combination with cisplatin, at 5 µM
smiles,measurement,setting,value
Nc1ccc(F)cc1NC(=O)c1ccc(CNC(=O)/C=C/c2cccnc2)cc1,AC50,[1],5.9 µM (active)
same,AC50,[2],9.34 µM (active)
same,IC50,[3],16.6 µM (active)
same,inhibition,"[4]; at 0.5 µM, stronger effect = higher value",-9.27% (inactive) and 17.5% (inactive)
same,inhibition,"[4]; measured here: combination with BGB IC20, at 0.005 µM",-31.2% and 6.89%
same,inhibition,"[4]; measured here: combination with BGB IC40, at 0.005 µM",-55.6% and -31.5%
same,inhibition,[4]; [19],-32.7% and -5.83%
same,inhibition,"[4]; measured here: combination with cisplatin, at 0.5 µM, stronger effect = higher value",16% and 62.9%
same,inhibition,"[4]; measured here: combination with cisplatin, at 5 µM, stronger effect = higher value",108% and 116%
same,inhibition,"[5]; BGB combo, at 5 µM",80.7%
same,inhibition,[5]; at 0.5 µM,12.4% (inactive) and 12.7% (inactive)
same,inhibition,"[5]; cisplatin combo, at 5 µM",80.6% and 84.9%
same,inhibition,[5]; [20],1.48% and 7.37%
same,inhibition,[5]; [21],26.1% and 17.9%
same,inhibition,"[5]; single agent, at 5 µM",78.9% and 79.8%
same,inhibition,"[6]; BGB IC20 combo, at 0.005 µM",6.31% and 11.4%
same,inhibition,"[6]; BGB IC40 combo, at 0.005 µM",6.94% and 2.58%
same,inhibition,"[6]; BGB IC40 combo, at 0.05 µM",84.2% and 81%
same,inhibition,[6]; at 0.5 µM,-12.1% (inactive) and -33.8% (inactive)
same,inhibition,"[6]; cisplatin combo, at 0.05 µM",83.9% and 80.3%
same,inhibition,"[6]; cisplatin combo, at 0.5 µM",-1.65% and -31.4%
same,inhibition,"[6]; cisplatin combo, at 5 µM",-26.1% and -13.8%
same,inhibition,"[6]; measured here: 5 uM single agent, at 5 µM",-14% and -9.96%
same,inhibition,[7]; at 0.5 µM,30% (inactive) and 36% (inactive)
same,inhibition,[7]; [19],-28.7% and -30.1%
same,inhibition,[7]; [22],65% and 50%
same,inhibition,[7]; [23],97% and 96%
same,inhibition,[8]; at 0.5 µM,21% (inactive) and 24% (inactive)
same,inhibition,"[8]; measured here: with BGB IC20, at 0.5 µM",43.2% and 13.5%
same,inhibition,"[8]; measured here: with BGB IC20, at 5 µM",97.2% and 95.3%
same,inhibition,"[8]; measured here: with cisplatin IC20, at 0.5 µM",15.4% and 37.9%
same,inhibition,"[8]; measured here: with cisplatin IC20, at 5 µM",97.9% and 96.5%
same,inhibition,"[8]; single agent, at 5 µM",91.8% and 89.6%
same,inhibition,[9]; at 0.5 µM,-40.8% (inactive) and -34.5% (inactive)
same,inhibition,"[9]; measured here: combination with BGB at IC20, at 0.5 µM",-53.4% and -17.4%
same,inhibition,"[9]; measured here: combination with cisplatin at IC20, at 0.5 µM",-22.2% and -51.8%
same,inhibition,[10]; at 0.5 µM,19.9% (inactive) and 36% (inactive)
same,inhibition,"[10]; measured here: combo with BGB at IC20, at 0.5 µM",24.3% and 36.2%
same,inhibition,"[10]; measured here: combo with cisplatin at IC20, at 0.5 µM",28.3% and 50.6%
same,inhibition,[11]; at 0.5 µM,6.29% (inactive) and 20.9% (inactive)
same,inhibition,"[11]; measured here: inhibition with BGB combination, at 0.05 µM",-10.5% and -21.7%
same,inhibition,"[11]; measured here: inhibition with cisplatin combination, at 0.05 µM",-34.6% and -15.2%
same,inhibition,[12]; at 0.5 µM,19.4% (inactive) and 17.9% (inactive)
same,inhibition,[12]; [22],42.4% and 41%
same,inhibition,[12]; [23],91.1% and 92.2%
same,inhibition,[13]; at 0.5 µM,-0.59% (inactive) and 2.18% (inactive)
same,inhibition,"[13]; measured here: BGB combination, at 0.5 µM",-5.08% and -6.18%
same,inhibition,"[13]; measured here: BGB combination, at 5 µM",27.2% and 23.4%
same,inhibition,"[13]; measured here: cisplatin combination, at 0.5 µM",-7.52% and 1.65%
same,inhibition,"[13]; measured here: cisplatin combination, at 5 µM",37.2% and 38.6%
same,inhibition,"[14]; BGB combination, concentration series, at 5 µM",85.3% and 82.2%
same,inhibition,[14]; at 0.5 µM,1.02% (inactive) and 1.89% (inactive)
same,inhibition,"[14]; cisplatin combination, concentration series, at 5 µM",98.1% and 92.9%
same,inhibition,[15],-0.32% (inactive) and -2.77% (inactive)
same,inhibition,[15]; measured here: combo with BGB IC20,-0.373% and -1.39%
same,inhibition,[15]; measured here: combo with cisplatin IC20,-8.73% and -1.18%
same,inhibition,[16]; at 0.5 µM,39.6% (inactive) and 45% (inactive)
same,inhibition,"[16]; cisplatin combination, at 0.5 µM",58.4% and 61.5%
same,inhibition,"[16]; cisplatin combination, at 5 µM",87.7% and 92.4%
same,inhibition,"[16]; measured here: BGB IC40 combination 0.05 uM, at 0.05 µM",-24% and -23.6%
same,inhibition,"[16]; single agent, at 5 µM",65.3% and 57.1%
same,inhibition,[17]; at 0.5 µM,43.9% (inactive) and 41.5% (inactive)
same,inhibition,"[17]; cisplatin combo, at 5 µM",93.2% and 98.3%
same,inhibition,"[17]; measured here: BGB IC40 combination, at 0.05 µM",-7.17% and -21.6%
same,inhibition,[17]; [22],52.2% and 77.9%
same,inhibition,"[17]; single agent, at 5 µM",82.6% and 79%
same,inhibition,[18]; at 0.5 µM,45.6% (inactive) and 32.9% (inactive)
same,inhibition,[18]; [20],25.5% and 27%
same,inhibition,[18]; [21],54.9% and 35.9%
same,inhibition,"[18]; single agent, at 0.05 µM",-31.6% and 15.5%
same,inhibition,"[18]; single agent, at 5 µM",32.4% and 21.9%
